pKd: −log10 of the molar value.
These compounds were tested on CHEK1.
For `Cc1ccccc1-c1cc(-c2c[nH]nc2-c2ccccn2)ccn1` [GW680061], the pKd was < 5.00.
`CS(=O)(=O)CCNCc1nc(-c2ccc3ncnc(Nc4ccc(OCc5ccccc5)c(Cl)c4)c3c2)cs1.Cl` [GW582764] was tested, and the pKd was < 5.00.
For `COc1ccc(Nc2nccc(N3CCC(NC(=O)c4cc5ccccc5s4)C3)n2)cc1` (stereo not shown) [GSK1379738], the pKd was < 5.00.
For `FC(F)(F)c1ccccc1-c1cc(-c2c[nH]nc2-c2ccccn2)ccn1` [GW679396], the pKd was < 5.00.
With `COc1ccc(Nc2nccc(-c3ccc(NC(=O)c4cc5cc(F)ccc5[nH]4)cc3)n2)cc1` [GSK1229496] the pKd was < 5.00.
In the case of `COC(=O)C(Cc1ccccc1)NC(=O)NC1CCN(c2ccnc(Nc3ccc(F)cc3)n2)C1` (stereo not shown) [GSK1379714], the pKd was < 5.00.
For `COc1cccc(C2=C(Nc3cc(Cl)c(O)c(Cl)c3)C(=O)NC2=O)c1` [SB-390767], the pKd was < 5.00.

Each compound was assayed on CHEK2.
In the case of `CC(C)c1cc(-c2ccc3c(N)n[nH]c3c2)nc(N)n1` [GSK2250882], the pKd was 6.49.
`CNc1cc(-c2ccc3c(N)n[nH]c3c2)nc(N)n1` [GSK2224810] was tested, and the pKd was 5.70.
For `COc1ccc(Nc2nccc(NCCNC(=O)Nc3cc(C)ccc3C)n2)cc1` [GSK1379899], the pKd was < 5.00.

These compounds were tested on CIT.
`Fc1ccc(-c2nc[nH]c2-c2ccncc2)cc1` [SB-217360] was tested, and the pKd was 6.51.
In the case of `Cc1ccc(NC(=O)Nc2ccccc2)cc1-c1ccc(C(=O)Nc2ccncc2)cc1` [GSK1398471], the pKd was 6.27.
`COc1cccc(NC(=O)Nc2ccc(C)c(-c3ccc(C(=O)Nc4ccncc4)cc3)c2)c1` [GSK1398474] was tested, and the pKd was 6.55.
`Fc1ccc(-c2nn3cccc(F)c3c2-c2ccncc2)cc1` [GW475620] was tested, and the pKd was 6.51.
Work on `Nc1nccc(-c2c(-c3ccc(F)cc3)ncn2C2CCN(Cc3ccccc3)CC2)n1` [SB-219980] yielded a pKd of 6.89.
In the case of `Cc1cccc2c(-c3ccncn3)c(-c3ccc(F)cc3)nn12` [GW515532], the pKd was 5.60.
With `Fc1ccc(-c2nc3n(c2-c2ccncc2)CCS3)cc1` [GI98581] the pKd was 6.12.
`Cc1ccc(NC(=O)Nc2ccc(Cl)cc2)cc1-c1ccc(C(=O)Nc2ccncc2)cc1` [GSK1398472] was tested, and the pKd was 6.37.
Work on `Cl.Cl.Cl.N#Cc1ccc(CCNc2nccc(-c3cccc(CN4CCNCC4)c3)n2)cc1` [GSK2137462] yielded a pKd of 5.07.
Compound `Cc1ccc(NC(=O)Nc2ccccc2F)cc1-c1ccc(C(=O)Nc2ccncc2)cc1` [GSK1398477] has a pKd of 6.24.
Compound `CC[C@@H]1CO[C@H](C(=O)Nc2ccccc2)CN1c1cc(-c2ccc3c(N)n[nH]c3c2)nc(NC)n1` [GSK2376236] has a pKd of 6.70.
For `CNc1nc(-c2ccc3c(N)n[nH]c3c2)cc(N2C[C@@H](C(=O)Nc3ccccc3)CC[C@H]2C)n1` [GSK2298859], the pKd was 6.30.

These compounds were tested on CLK1.
In the case of `Cc1cccc2c(-c3ccncn3)c(-c3ccc(F)cc3)nn12` [GW515532], the pKd was < 5.00.
`COc1ccc(CSc2nnc(-c3ccc4nccn4c3)o2)cc1C(F)(F)F` gave a pKd of 7.15.
In the case of `CNCc1ccc2nc(NC(=O)c3ccc(C(C)(C)C)cc3)cn2c1`, the pKd was 5.12.
`CNc1cc(-c2ccc3c(N)n[nH]c3c2)nc(N)n1` [GSK2224810] showed a pKd of 6.48.
For `COc1ccc(CSc2nnc(-c3ccc4ncsc4c3)o2)cc1C(F)(F)F`, the pKd was 6.77.

The compounds below were run on CLK2.
For `COC(=O)c1cccc(NC(=O)NC2CCN(c3ccnc(Nc4ccc(OC)cc4)n3)C2)c1` (stereo not shown) [GSK1379746], the pKd was < 5.00.
For `Cc1ccc(NC(=O)c2ccc(Cl)cc2)cc1-c1ccc(C(=O)Nc2ccncc2)cc1` [GSK1398467], the pKd was < 5.00.
With `COc1ccc(CSc2nnc(-c3ccc4nccn4c3)o2)cc1C(F)(F)F` the pKd was 6.82.
`CNc1cc(-c2ccc3c(N)n[nH]c3c2)nc(N)n1` [GSK2224810] gave a pKd of 6.39.

Source: publication PMC5540273 (PLoS ONE, 2017)
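Note: kd values determined as follow-up on hits from a single-replicate KINOMEscan panel screen.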
